The whole screen tested about 94,000 compounds, of which about 6,200 (6.6%) were called active. Where a call stands in place of a potency, no number is given. Another 31% or so got no clear call; they are omitted. Calls come from the whole dose curve; as a rule, active = well fitted inhibition curve with a large enough effect; inconclusive = small, poorly fitted or top-dose-only effect; inactive = flat fitted curve, though single readings scatter. Only a selection was taken, and actives are over-represented in it overall.
Experiment: Cytotoxic Profiling in HEK 293 Cell Line of Diverse Libraries Using Quantitative High-Throughput Screening; note: nearly all actives have a fitted effect of over 60% in size
Conditions: HEK 293 viability, ATP luminescence (CellTiter-Glo), 48-72 h; series mostly up to 115 µM
In short: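 Luminescence from cellular ATP, measured with CellTiter-Glo, indicates HEK 293 viability. Cells plated at 250 cells/well are treated with compound for 48 or 72 hr at 37 degree Celsius before reagent addition.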
Potency is the fitted concentration of half-maximal effect.

Row | Structure (SMILES) | Potency
1 | O=C([C@@H]1C[C@H](Oc2cccnc2)CN1C(=O)Cc1cccc(F)c1)N1CCCC1 | inactive
2 | Cn1nccc1C(=O)NC1CCCN(c2cc(N3CCCC3)ncn2)C1 (configuration not stated) | inactive
3 | FC(F)(F)c1cccc(-c2cc(C3=CCOCC3)c3cncn3c2)c1 | 100 µM (active)
4 | O=C1NCCCCCCN(C(=O)Cc2cccnc2)[C@@H]2C[C@@H](c3nc(-c4cnccn4)no3)C[C@H]12 | inactive
5 | COCCOCc1nc(C2CCCCN2C(=O)Nc2ccc(F)cc2F)no1 (configuration not stated) | inactive
6 | CC[C@H]1CN(C(=O)c2cccnc2)CC[C@H]1CC(=O)NCc1cccnc1 | inactive
7 | COC(=O)[C@@H]1C[C@@H](NC(=O)c2ccc(-c3nnn(C)n3)cc2)CN1C | inactive
8 | COc1ccc(NC(=O)CCC2CCN(S(=O)(=O)c3ccc(C)cc3)CC2)cc1F | inactive
9 | COCCN1Cc2cc(OC)ccc2N(CC(O)COc2ccc(OC)cc2)CCC1=O (configuration not stated) | inactive
10 | Cc1cc2nc3n(c(=O)c2n1CC(=O)Nc1ccc(Br)cc1)CCCC3 | inactive
11 | O=C(N[C@@H]1C[C@H](Cn2cc(-c3cccnc3)nn2)[C@@H](O)[C@H]1O)c1ccccc1 | inactive
12 | Cc1cc(C)n(CCC(=O)N[C@@H]2CN(S(C)(=O)=O)C[C@H]2CN(C)C)n1 | inactive
13 | Cc1ccc(N2CC(Cc3ccccc3)N(C(=O)c3ccnn3C)CC2=O)cc1 (configuration not stated) | inactive
14 | O=C1Nc2ccc(-c3ccsc3)cc2C(=O)N2CC[C@H](NS(=O)(=O)c3cccs3)[C@@H]12 | inactive
15 | O=[N+]([O-])c1cccc(-c2noc([C@@H]3C[C@@H](O)CN3Cc3cccc(OC(F)(F)F)c3)n2)c1 | inactive
16 | COc1ccc(-c2noc(-c3cccn3CC(=O)Nc3ccccc3)n2)cc1F | inactive
17 | O=C(NCC1CC1)c1cn(C2CN(C(=O)NCCc3ccccc3)C2)nn1 | inactive
18 | O=C(O)C[C@@H]1CCN(C(=O)C2CCCCC2)C[C@@H]1CCN1CCN(c2ccccc2)CC1 | inactive
19 | Cc1cc(=O)n(CC(=O)Nc2cccc(Cl)c2C)c(N2CCc3ccccc3C2)n1 | inactive
20 | COc1ccc(CCNC(=O)c2nnn3cc(-c4ccccc4)[nH]c(=O)c23)cc1OC | inactive
21 | CCCCc1cc(C[C@H]2CNCC[C@H]2CC(=O)N(CC)CC)no1 | inactive
22 | CSc1ccc(-c2cccc(CN3CCC(N[S+](=O)([O-])c4cccs4)CC3)c2)cc1 | 22.4 µM (active)
23 | Cc1noc(-c2ccccc2OC2CCN(C(=O)c3cnccc3C)C2)n1 (configuration not stated) | inactive
24 | Cn1nnc(-c2ccc(C(=O)N[C@H]3C[C@@H]4OCC[C@H]34)cc2)n1 | inactive
25 | c1ccc2c(c1)CNC1(CCN(Cc3cccc4ccccc34)CC1)CO2 | 79.4 µM (active)

Row | Structure (SMILES) | Potency
26 | Cn1cnc(S(=O)(=O)N2CCOCCNC(=O)[C@@H]3CCC[C@@H]32)c1 | inactive
27 | O=C(c1ccc(F)cc1F)N1CCN(c2cc(-c3ccc(Cl)cc3)[nH]n2)CC1 | 39.8 µM (active)
28 | Clc1ccc(-c2nnc3n2CCN(Cc2cccnc2)C3)cc1 | inactive
29 | O=C(O)CCC(=O)N1Cc2[nH]cnc2C[C@H]1c1nc(-c2ccc3ccccc3c2)no1 | inactive
30 | O=C(C1CCOCC1)N1CCOC[C@H](Oc2ccccc2)C1 | inactive
31 | O=C(c1ccccc1)N1CCN(C(=O)c2nc3cccnc3n(C3CC3)c2=O)CC1 | inactive
32 | CCOC(=O)c1cccc(NC(=O)c2ccc3c(c2)N(C)C2CCCCN2C3=O)c1 (configuration not stated) | 35.5 µM (active)
33 | CN(Cc1cccnc1)C1CN(C(=O)c2ccnn2C)C1 | inactive
34 | CN(Cc1ccccc1)C(=O)C[C@@H]1O[C@H](CNS(=O)(=O)c2ccc(Cl)cc2)[C@@H](O)[C@H]1O | inactive
35 | COCCOCC(=O)N1CCC2(CC1)NCCc1c2[nH]c2ccccc12 | inactive
36 | O=C1NCCCCCN(Cc2cccnc2)[C@@H]2CN(C(=O)C3CCCCC3)CC[C@@H]12 | inactive
37 | Cc1nc(-c2cn(C3CCCN(C(=O)c4cc(F)ccc4F)C3)nn2)no1 (configuration not stated) | inactive
38 | COCCC(=O)N1C[C@@H](COC)[C@H](c2nc(C)no2)C1 | inactive
39 | Cc1ncsc1CCC(=O)N[C@@H]1COCC[C@@H]1Oc1cccc(F)c1 | inactive
40 | CCC(C)NC(=O)C1(c2ccc(NS(C)(=O)=O)cc2)CCCCC1 (configuration not stated) | inactive
41 | O=C(C1CC=CC1)N1CCC2(CC1)NCCc1c2[nH]c2ccccc12 | 39.8 µM (active)
42 | CC1=Nc2cc(C(=O)NCc3ccc(C)cc3)ccc2Sc2ccc(Cl)cc21 | 31.6 µM (active)
43 | O=C(C1CCC1)N1CCC(Cc2nc(-c3cccnc3)n[nH]2)C1 (configuration not stated) | inactive
44 | COCC(=O)N1CCCN(Cc2ccncc2)C(c2ccccc2)CC(=O)NCC1 (configuration not stated) | inactive
45 | O=C(CCCc1ccccc1)Nc1ccc(-c2nnc3n2CCCC3)cc1 | inactive
46 | CNC(=O)c1cc(C2CC2)nc2onc(C3CCCN(C(=O)C4CC4)C3)c12 (configuration not stated) | inactive
47 | CN1CCCCCCN(S(=O)(=O)N(C)C)CCC1=O | inactive
48 | COc1ccc(CC(=O)N2CCC(Cc3nc(-c4ccccc4)no3)CC2)cc1OC | 35.5 µM (active)
49 | COc1ccc(NC(=O)c2cc3c(N(C)Cc4ccccc4)nc(C)cn3n2)cc1F | inactive
50 | O=S(=O)(Cc1cccc(F)c1)N1CCC(C2CCNC2)CC1 (configuration not stated) | inactive

Row | Structure (SMILES) | Potency
51 | NC1CCCCN(C(=O)c2ccc3n[nH]nc3c2)C1 (configuration not stated) | inactive
52 | CN1[C@@H](CCC(=O)NCc2ccccc2)CNC(=O)[C@@H]2[C@H]1CCN2Cc1csnn1 | inactive
53 | CC1=C[C@@H](CNCC(C)C)[C@H](C(C)C)C[C@H]1Cc1nc2c(C)cccc2[nH]1 | 39.8 µM (active)
54 | CCOc1ccccc1NC(=O)CC[C@H]1NC(=O)c2ccccc2NC1=O | inactive
55 | C#CCNC(=O)C1CN(c2ccc(OC)cc2)C(=O)N1 (configuration not stated) | inactive
56 | CC(C)CC(=O)N1CCCN(c2nnc3ccccn23)CC1 | inactive
57 | NC(=O)[C@H](Cc1cccs1)NC(=O)[C@@H]1C[C@@H](NC(=O)c2cnccn2)CCN1C(=O)COCC(=O)O | inactive
58 | COc1ccc(C(=O)N2CCCC(c3nc(-c4cnccn4)no3)CCNC(=O)CC2)c(OC)n1 (configuration not stated) | inactive
59 | O=C(NC1CCCCC1)[C@@H]1C[C@@H](O)CN1C1CCN(C(=O)c2ccncc2)CC1 | inactive
60 | CN(C)C[C@@H]1CN(S(C)(=O)=O)C[C@H]1NC(=O)c1ccc(C#N)cc1 | inactive
61 | COc1ccc(C(=O)N2CCC([C@@H]3CNC[C@H]3CO)CC2)cc1OC | inactive
62 | Cc1cc(C[C@@H]2COC[C@@H]2NC(=O)C2CCN(C(=O)N(C)C)CC2)on1 | inactive
63 | O=C(c1ccccc1)N1CCC2(CC(c3cccnc3)=NO2)C1 (configuration not stated) | inactive
64 | Cn1ccnc1CN1CCCC(CCC(=O)Nc2ccccc2F)C1 (configuration not stated) | inactive
65 | CN1CCN(C(=O)c2ccc3nnc(C(C)(C)C)n3c2)CC1 | inactive
66 | CCCN1C(=O)C(CC(=O)NC2CCCC2)Sc2ncccc21 (configuration not stated) | inactive
67 | Cc1nc(CCNC(=O)NC2CCCC2)no1 | inactive
68 | CCn1ncc(N2CCC(NC(=O)C(C)c3ccccc3)CC2)cc1=O (configuration not stated) | inactive
69 | CNC(=O)C1CCCCN1Cc1ccc(-c2cccs2)cc1 (configuration not stated) | 28.2 µM (active)
70 | Cc1cccc(C(=O)N2CCC(CC(=O)NCc3ccccc3)C2)c1 (configuration not stated) | inactive
71 | CN1c2cc(C(=O)Nc3ccc(Cl)cc3)ccc2C(=O)N2CCCCCC21 (configuration not stated) | 35.5 µM (active)
72 | CCC(=O)N1Cc2ccccc2CC2(CCCN2C)C1 (configuration not stated) | inactive
73 | CN1C(=O)CCC2(CNC(=O)C3CCC3)CCC=C12 (configuration not stated) | inactive
74 | CC(=O)N1CC(CO)C2(CCN(C(=O)c3ccccc3Cl)CC2)C1 (configuration not stated) | inactive
75 | CC1(c2cccnc2)N(Cc2ccccc2)C(=O)OC12CCN(C(=O)c1cccc(Cl)c1)CC2 (configuration not stated) | inactive

Row | Structure (SMILES) | Potency
76 | COc1ccc(CN2C=C(C(=O)OCc3nc(C)no3)C(C)=NS2(=O)=O)cc1 | inactive
77 | O=C(c1cccc(F)c1)N1CCCC(CN2CCOCC2)CC1 (configuration not stated) | inactive
78 | COCCN1C(=O)CS(=O)C12CCN(C(=O)NC1CCCC1)CC2 (configuration not stated) | inactive
79 | Cc1oc(-c2cccc(Oc3ccccc3)c2)nc1CN1CCOC(CCN)C1 (configuration not stated) | 28.2 µM (active)
80 | O=C(NCCN[S+](=O)([O-])c1cccs1)c1ccc(-c2cccc(C(F)(F)F)c2)cc1 | 44.7 µM (active)
81 | COc1ccccc1-n1c(=O)c(C(=O)N2CCN(Cc3ccccc3)CC2)nc2cccnc21 | inactive
82 | CC(C)c1nnc(C2CN(C(=O)c3ccc4ccccc4n3)CC23CCOCC3)o1 (configuration not stated) | inactive
83 | O=c1c2ccccc2cnn1CCNC1CCC2(CCNCC2)CC1 | inactive
84 | CCN(Cc1cnn(CC)c1)C(=O)C1CCCCC(=O)N1Cc1cccc(OC)c1 (configuration not stated) | inactive
85 | O=C1CN(Cc2ccc(-c3ccccc3)cc2)CCN1c1cc(Cl)ncn1 | 31.6 µM (active)
86 | CNC(=O)[C@@H](Cc1ccccc1)N1CCC[C@H]1C(=O)NCC1CC1 | inactive
87 | COCCCn1c(=O)c(C(=O)N2CCN(C(=O)c3ccccc3)CC2)nc2cccnc21 | inactive
88 | C=CCN1C[C@@H]2CN(C(=O)CCc3cccc(OC)c3)C[C@]2(C(=O)O)C1 | inactive
89 | Cc1ccccc1N1Cc2c(NCC(C)(C)C)ncnc2N(C)CC1=O | inactive
90 | CCNC(=O)C1C(c2cccc(NC(=O)c3cccc(C)c3)c2)OC(=O)N1Cc1cccc(Cl)c1 (configuration not stated) | 28.2 µM (active)
91 | CC(C)(C)C(=O)Nc1cc(C2CC2)nn1-c1ccccc1 | inactive
92 | Cn1cc(-c2ccsc2)c2nc(CN3CCNC(=O)C3)cn2c1=O | inactive
93 | COc1ccc(CNC(=O)c2cc3n(n2)CC(c2ccc4c(c2)OCO4)OC3)c(OC)c1 (configuration not stated) | 35.5 µM (active)
94 | CN(Cc1ccc(-c2ccccc2)cc1)C(=O)c1ccccc1F | 89.1 µM (active)
95 | O=C(c1ccc(F)cc1)N1CCN(C(=O)c2nc3cccnc3n(C3CCCC3)c2=O)CC1 | inactive
96 | COc1ccc(C(=O)N2CCOC3(CCN(C(=O)CN)CC3)C2)cc1 | inactive
97 | O=C(NC1CCN(c2cc(C(F)(F)F)ncn2)CC1)c1ccc(F)cc1 | inactive

— PubChem BioAssay AID1345083 (National Center for Advancing Translational Sciences (NCATS), 2018)
